The supplement of paper PMC6555819

Legend:
Experiment in all cases: PBM binding z-score (relative to random genomic background probes); higher = stronger binding; sequences stand for … in GC…GCGATTGACAGCGTAGAATGAAGG
[1] = test system: PPARg:RXRa DBDmut IVT, anti-RXR (DBD mutation: RXRa K156A/R161A, NR concentration 270 nM, RXRa partner concentration 90 nM)
In short: (§1)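 Ligand-free nuclear receptor dimers were applied to custom Agilent 4×180K protein-binding microarrays whose double-stranded probes carried direct-repeat seeds, single-nucleotide variants, half-site ablations and random human genomic background sequences in 34-nt variable regions. Incubation lasted 1 h. Binding z-scores were computed against the random background probes from regression-normalized fluorescence.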

[2] = test system: PPARg:RXRa IVT, anti-PPARg (NR concentration 270 nM, RXRa partner concentration 90 nM)
In short: as §1

[3] = test system: PPARg DBDmut:RXRa IVT, anti-PPARg (DBD mutation: PPARg1 K132A/R137A, NR concentration 270 nM, RXRa partner concentration 90 nM)
In short: as §1

[4] = test system: PPARg DBDmut IVT, anti-PPARg (DBD mutation: PPARg1 K132A/R137A, NR concentration 270 nM)
In short: as §1

[5] = test system: PPARg homodimer (NR concentration 180 nM)
In short: as §1

[6] = test system: PXR:RXRa (NR concentration 270 nM, RXRa partner concentration 90 nM)
In short: as §1

[7] = test system: PXR homodimer (NR concentration 270 nM)
In short: as §1

[8] = test system: RARa:RXR (NR concentration 270 nM, RXRa partner concentration 90 nM)
In short: as §1

[9] = test system: RARa homodimer (NR concentration 270 nM)
In short: as §1

[10] = test system: RARb:RXRa (NR concentration 270 nM, RXRa partner concentration 90 nM)
In short: as §1

[11] = test system: RARb homodimer (NR concentration 270 nM)
In short: as §1

[12] = test system: RARg:RXRa (NR concentration 270 nM, RXRa partner concentration 90 nM)
In short: as §1

[13] = test system: RARg homodimer (NR concentration 270 nM)
In short: as §1

[14] = test system: RXRa DBDmut IVT, anti-RXR (DBD mutation: RXRa K156A/R161A, NR concentration 90 nM)
In short: as §1

[15] = test system: RXRa homodimer (NR concentration 180 nM)
In short: as §1

[16] = test system: THRa:RXRa (NR concentration 90 nM, RXRa partner concentration 90 nM)
In short: as §1

[17] = test system: THRa homodimer (NR concentration 90 nM)
In short: as §1

[18] = test system: VDR homodimer (NR concentration 270 nM)
In short: as §1

Sequence | PBM binding z-score [1] | PBM binding z-score [2] | PBM binding z-score [3] | PBM binding z-score [4] | PBM binding z-score [5] | PBM binding z-score [6] | PBM binding z-score [7] | PBM binding z-score [8] | PBM binding z-score [9] | PBM binding z-score [10] | PBM binding z-score [11] | PBM binding z-score [12] | PBM binding z-score [13] | PBM binding z-score [14] | PBM binding z-score [15] | PBM binding z-score [16] | PBM binding z-score [17] | PBM binding z-score [18]
ATATGTCGGTTACATCCGGGTCATTCAGGCTATG | 2.55 | 3.18 | 2.61 | 1.84 | 1.05 | 2.85 | 2.72 | 2.88 | 0.00144 | 1.91 | 2.58 | 2.37 | 1.71 | 0.511 | 2.45 | 3.31 | 2.52 | 3.41
ATCGAAAGGTCGAAGGGGAGTATACCCACCCGAA | -0.023 | 1.38 | 1.29 | 0.309 | 1.15 | 2.21 | 0.32 | 2.79 | 0.273 | 3.73 | 2.2 | 3.86 | 3.58 | 0.681 | 4.21 | 1.73 | -0.345 | 0.649
TCTATTAGTGGATTAGGGCAACCGAAACAGCGGA | 2.45 | 2.24 | 0.96 | 1.11 | 1.27 | 0.235 | 0.482 | 0.458 | 1.39 | 0.682 | 0.492 | 0.384 | 0.643 | 1.06 | 0.49 | 0.449 | 0.4 | 0.393
CGAACGAGGGCATGAGTTGATAGTAAATGCCGAT | 3.01 | 1.98 | -0.123 | 0.201 | -0.00807 | 0.636 | 0.316 | 0.644 | -0.245 | 1.94 | 0.956 | 1.48 | 1.7 | 2.41 | 1.09 | 1.33 | -0.0333 | 1.98
CCGACTGCGGCAGAAAGGTTACCATACCATCCGG | -0.1 | 0.0365 | -0.709 | -0.931 | 0.55 | 1.05 | -0.0131 | 1.42 | -0.186 | 1.29 | 1.92 | 0.857 | 0.647 | -0.0879 | 1.57 | 1.02 | 0.00107 | -0.0446
GCAGACAGGTGAAACGCCGGTAACTCAGGGTGGC | 0.72 | 0.227 | -0.163 | -1.53 | -0.427 | -0.468 | -0.822 | 0.0984 | -1.03 | 0.606 | -0.057 | 0.644 | 0.166 | -0.634 | 0.513 | 0.157 | -0.511 | -0.512
TCTATTAGTTGATTTGGGCAACCGAAACAGCGGA | 2.03 | 0.616 | 1.09 | 1.16 | 0.506 | 0.543 | 0.421 | 0.432 | 0.567 | 0.368 | -0.204 | 0.225 | 0.0812 | 1.3 | 0.406 | -0.0733 | 0.427 | 0.414
CGAATTAGGTCAAGGACAGTGAATCTCCGCACGC | 8.12 | 8.06 | 3.79 | 1.82 | 1.89 | 1.28 | 0.205 | 2.79 | 0.19 | 4.18 | 3.29 | 3.94 | 4.46 | 1.46 | 2.97 | 3.53 | 2.81 | 0.373
CGTCCAAGGTGAAAGGTCAGTGAAGAGATGACGG | 2.98 | 5.2 | -0.368 | -0.702 | 3.24 | 4.74 | 0.474 | 6.87 | 1.47 | 4.62 | 4.53 | 6.03 | 5.76 | 0.481 | 7.85 | 3.97 | 1.23 | 1.08
ATCGAAAGGTCGTGAGGTTAGTATACAGAAAGGC | 0.453 | 2.21 | 1.19 | 1.52 | 2.32 | 3.74 | 0.823 | 4.8 | 1.16 | 3.99 | 3.14 | 4.88 | 4.09 | 1.9 | 5.43 | 3.2 | 1.07 | 1.84
CGACAAAGTTCAAGGTAACGTAACAGAAAGCAGC | 0.277 | 1.76 | 0.591 | 0.507 | 2.08 | 3.81 | 2.44 | 3.27 | 1.06 | 4.89 | 3.7 | 5.27 | 5.99 | 4.29 | 4.69 | 2.8 | 1.02 | 3.11
TCTTGTATATCAATAGAGGTTAAGAAAGTGCGCT | 1.98 | 1.05 | 0.574 | 1.14 | 0.383 | 3 | 0.496 | 1.54 | 0.672 | 0.997 | 1.38 | 0.864 | 0.687 | 1.05 | 1.58 | 1.72 | -0.0174 | 0.47
GCTAGTTAGTCAGTAAAAGGTCACACACCGGTCG | 0.245 | 2.45 | 0.12 | 0.0734 | 3.34 | 4.72 | 0.761 | 4.98 | 2.21 | 3.96 | 5.02 | 4.93 | 4.43 | 0.44 | 5.22 | 3.49 | 1.36 | 1.62
TCTTGTAGATCTATAGAGGTTAAGAAAGTGCGCT | 1.2 | 0.683 | 0.144 | 0.174 | 0.213 | 2.66 | -0.0488 | 1.63 | 0.178 | 0.906 | 1.12 | 0.795 | 0.399 | 0.575 | 1.43 | 1.35 | -0.418 | 0.121
ATCTCTAGGTCACCAAGTTCAGTGAATGCCGAAC | 7.23 | 7.06 | 2.4 | 2.04 | 3.74 | 5.68 | 11.1 | 3.92 | 2.64 | 4.82 | 4.45 | 5.35 | 6.25 | 2.74 | 4.73 | 3.89 | 3.22 | 6.15
ACCGAAAGGTCGAAGGTGAGTATACCCACCCGAA | 0.582 | 2.06 | 0.374 | 0.174 | 0.885 | 3.14 | 0.0236 | 4.6 | 0.157 | 3.84 | 2.51 | 4.53 | 4.2 | 1.35 | 5.27 | 2.11 | -0.114 | 0.383
TCTTGTAGATCAATAGAGGTTAAGAAAGTGCGCT | 1.96 | 1.06 | 0.946 | 0.475 | 0.36 | 2.86 | 0.0612 | 1.67 | -0.172 | 0.91 | 1.1 | 0.791 | 0.296 | 0.705 | 1.28 | 2.07 | -0.31 | 0.3
CCTACTCGGCCAAGGTCATTGATCAGTCAAAGCA | 1.8 | 1.68 | -0.0349 | -0.365 | 2.76 | 3.75 | 2.34 | 3.59 | 1.82 | 3.52 | 3.33 | 3.95 | 3.71 | 2.24 | 3.6 | 3.36 | 2.98 | 3.83
ATCTCTAGGTAGCAAGTTCAGTGAAAGAGAGGAC | 0.208 | 0.604 | 0.0162 | 0.501 | 0.437 | 1.22 | 1.35 | 0.324 | 0.221 | 0.981 | 1.48 | 0.743 | 0.963 | 0.543 | 0.352 | 0.972 | 0.46 | 2.36
CGAACGAGGGCATGAGTTGGTAGCAAATGCCGAT | 2.72 | 1.66 | 0.738 | -0.612 | -0.306 | 0.171 | -0.43 | 0.384 | -0.55 | 1.81 | 0.553 | 0.807 | 1.29 | 1.87 | 0.675 | 1.03 | -0.283 | 0.904
CAAACTAGGTCTCGAAAGGTCAAAGTCGAATGAC | 5.54 | 5.71 | 2.45 | 0.645 | 3.86 | 5.61 | 2.13 | 6.33 | 2.57 | 4.4 | 4.49 | 5.71 | 5.18 | 1.18 | 6.53 | 3.97 | 1.2 | 2.67
GCATATAGGTAATACAACGTGAAAGTCCGATTGT | 4.04 | 2.2 | 0.468 | 0.495 | -0.277 | -0.414 | -0.12 | -0.549 | 0.219 | -0.451 | -0.603 | 0.114 | 0.451 | 0.181 | 0.119 | -0.366 | -0.557 | -0.205
CCTACTGGCCCAAAAAGGTCATTGATGCCGATAA | 0.453 | 1.52 | -0.0321 | -0.749 | 3.4 | 4.99 | 2.07 | 5.65 | 2.16 | 3.99 | 4.52 | 4.52 | 4.12 | 0.618 | 5.25 | 3.39 | 1.13 | 2.65
AGAACGAGGGCACGCTGAGTTGATAGGAGAGTAG | 3.83 | 3.7 | 0.653 | 0.276 | 0.451 | 1.1 | 0.0753 | 0.906 | -0.652 | 2.37 | 1.22 | 1.93 | 1.99 | 1.77 | 1.35 | 1.82 | 0.0402 | 1.76
AGAATGAGGTTAAGCTCAGGGAAACAGAATACAT | 3.66 | 2.98 | 0.873 | 0.751 | -0.0277 | 1.1 | 0.0253 | 2.17 | -0.438 | 2.06 | 0.601 | 2.43 | 1.72 | 1.26 | 2.59 | 2.67 | 0.503 | -0.00367
CTTCAAAGTTCAACTAAGGTAACGTAAAGCACGC | 0.299 | 1.44 | 1.35 | 1.17 | 3.47 | 5.58 | 4.16 | 4.32 | 2.15 | 5.19 | 4.33 | 5.92 | 6.84 | 4.36 | 5.26 | 5.38 | 2.06 | 3.94
ACTCTGAGGACAAAGGTCAGAGCTACGCCAGTGA | 1.18 | 4.01 | 0.601 | 0.00649 | 3.26 | 3.74 | 0.395 | 5.19 | 0.924 | 4.47 | 4.42 | 6.21 | 5.31 | 2.07 | 5.18 | 4.44 | 2.66 | 1.19
CAAACTAGGTCACAGAGTTCAAAGTCCGTGCGTA | 8.6 | 9.07 | 5.41 | 5.72 | 4.68 | 6.97 | 14.2 | 5.88 | 1.27 | 4.91 | 4.74 | 6.06 | 6.71 | 4.25 | 5.69 | 4.03 | 1.96 | 9.52
CCTACTGAGCCAAGGTCATTGATCAGTCAAAGCA | 0.598 | 0.834 | -0.559 | -0.729 | 2.66 | 3.69 | 2.46 | 3.64 | 1.47 | 3.15 | 3.43 | 3.7 | 3.17 | 2.2 | 3.23 | 3.52 | 2.49 | 3.65
